Targets with a hit are over-represented here; the source holds about 7,900 in all. About 0.6% of all pairs of compound and target were hits.
How the values were obtained:
Experiment in all cases: log2 fold change, soluble protein after heating vs DMSO (PISA); higher = thermal stabilisation; K562 cells, 10 uM, 30 min; active = over 0.2 and 3.5 SD of the protein, either way, in both replicates (recomputed)
[1] = compound: CS(=O)(=O)c1ccc(-c2cnc(N)c(C(=O)Nc3ccccc3)n2)cc1
Procedure, shortened: (§1)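 K562 cells (2×10^6 cells/mL) were treated with 10 μM compound for 30 min, and aliquots were heated for 3 min over 48°C-58°C. Pooled aliquots were extracted in PBS with 0.5% NP-40 at 4°C, and the supernatant after 21,000xg for 90 min was measured by TMTpro 16plex LC-MS/MS with channel sums equalised. Reported thermal stability, relative to control samples and from duplicates, is a log2 fold change.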

crizotinib = compound: C[C@@H](Oc1cc(-c2cnn(C3CCNCC3)c2)cnc1N)c1c(Cl)ccc(F)c1Cl [crizotinib]
Procedure, shortened: as §1

[2] = compound: C[C@@H]1COCCN1C2=NC(=NC(=C2)C3(CC3)S(=O)(=O)C)C4=C5C=CNC5=CC=C4
Procedure, shortened: as §1

[3] = compound: C[C@H](C1=CC=C(C=C1)C(=O)NC2=C3C=CNC3=NC=C2)N
Procedure, shortened: as §1

duvelisib = compound: C[C@H](Nc1ncnc2nc[nH]c12)c1cc2cccc(Cl)c2c(=O)n1-c1ccccc1 [duvelisib]
Procedure, shortened: as §1

gandotinib = compound: Cc1cc(Nc2cc(CN3CCOCC3)c3nc(C)c(Cc4ccc(Cl)cc4F)n3n2)n[nH]1 [gandotinib]
Procedure, shortened: as §1

tozasertib = compound: Cc1cc(Nc2cc(N3CCN(C)CC3)nc(Sc3ccc(NC(=O)C4CC4)cc3)n2)n[nH]1 [tozasertib]
Procedure, shortened: as §1

[4] = compound: Cc1cc(SCc2sc(-c3ccc(C(F)(F)F)cc3)nc2C)ccc1OCC(=O)O
Procedure, shortened: as §1

doramapimod = compound: Cc1ccc(-n2nc(C(C)(C)C)cc2NC(=O)Nc2ccc(OCCN3CCOCC3)c3ccccc23)cc1 [doramapimod]
Procedure, shortened: as §1

ispinesib = compound: Cc1ccc(C(=O)N(CCCN)[C@@H](c2nc3cc(Cl)ccc3c(=O)n2Cc2ccccc2)C(C)C)cc1 [ispinesib]
Procedure, shortened: as §1

Measured: log2 fold change

SRSF3 (UniProt P84103)
Chain of UniProt P84103 (P84103 whole entry, looked up): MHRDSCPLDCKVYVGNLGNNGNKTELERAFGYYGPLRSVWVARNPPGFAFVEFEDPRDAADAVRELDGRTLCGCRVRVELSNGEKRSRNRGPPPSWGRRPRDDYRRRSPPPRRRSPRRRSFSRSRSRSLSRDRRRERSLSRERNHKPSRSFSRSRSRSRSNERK
inactive: [1] -0.081 | crizotinib 0.061 | [2] -0.27 | [3] 0.128 | duvelisib -0.081 | gandotinib 0.247 | tozasertib -0.027 | [4] -0.024 | doramapimod -0.019 | ispinesib -0.095

SURF1 (UniProt Q15526)
inactive: [1] -0.001 | crizotinib -0.008 | [2] 0.043 | [3] -0.013 | duvelisib 0 | gandotinib -0.066 | tozasertib 0.016 | [4] 0.032 | doramapimod 0.01 | ispinesib -0.181

SMPD4 isoform 4 (UniProt Q9NXE4)
inactive: [1] -0.026 | crizotinib -0.215 | [2] 0.005 | [3] 0.01 | duvelisib 0.091 | gandotinib -0.133 | tozasertib -0.086 | [4] 0.025 | doramapimod 0.002 | ispinesib -0.255

SSRP1 (UniProt Q08945)
inactive: [1] -0.024 | crizotinib -0.018 | [2] 0.144 | [3] -0.088 | duvelisib 0.029 | gandotinib -0.029 | tozasertib 0.087 | [4] 0.072 | doramapimod -0.027 | ispinesib 0.048

SLC25A42 (UniProt Q86VD7)
inactive: [1] -0.054 | crizotinib 0.028 | [2] 0.015 | [3] -0.055 | duvelisib 0.005 | gandotinib 0.09 | tozasertib -0.021 | [4] -0.003 | doramapimod -0.004 | ispinesib 0.054

SPTBN4 (UniProt Q9H254)
inactive: [1] 0.026 | crizotinib 0.09 | [2] -0.024 | [3] 0.098 | duvelisib 0.007 | gandotinib -0.03 | tozasertib -0.039 | [4] -0.003 | doramapimod -0.03 | ispinesib 0.06

STX17 (UniProt P56962)
Chain of UniProt P56962 (P56962 whole entry, looked up): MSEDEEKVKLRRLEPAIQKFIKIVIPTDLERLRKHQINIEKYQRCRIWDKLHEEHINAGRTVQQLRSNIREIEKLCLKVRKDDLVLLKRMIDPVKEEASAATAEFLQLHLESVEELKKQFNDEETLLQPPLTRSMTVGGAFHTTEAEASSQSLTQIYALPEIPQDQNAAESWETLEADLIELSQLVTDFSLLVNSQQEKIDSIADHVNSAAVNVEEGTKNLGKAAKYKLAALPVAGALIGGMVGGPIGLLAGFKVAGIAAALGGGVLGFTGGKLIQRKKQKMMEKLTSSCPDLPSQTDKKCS
inactive: [1] 0.197 | crizotinib -0.27 | [2] 0.025 | [3] -0.171 | duvelisib -0.156 | gandotinib -0.026 | tozasertib -0.031 | [4] 0.001 | doramapimod 0.031 | ispinesib -0.246

SMCHD1 (UniProt A6NHR9)
Chain of UniProt A6NHR9 (A6NHR9 whole entry, looked up): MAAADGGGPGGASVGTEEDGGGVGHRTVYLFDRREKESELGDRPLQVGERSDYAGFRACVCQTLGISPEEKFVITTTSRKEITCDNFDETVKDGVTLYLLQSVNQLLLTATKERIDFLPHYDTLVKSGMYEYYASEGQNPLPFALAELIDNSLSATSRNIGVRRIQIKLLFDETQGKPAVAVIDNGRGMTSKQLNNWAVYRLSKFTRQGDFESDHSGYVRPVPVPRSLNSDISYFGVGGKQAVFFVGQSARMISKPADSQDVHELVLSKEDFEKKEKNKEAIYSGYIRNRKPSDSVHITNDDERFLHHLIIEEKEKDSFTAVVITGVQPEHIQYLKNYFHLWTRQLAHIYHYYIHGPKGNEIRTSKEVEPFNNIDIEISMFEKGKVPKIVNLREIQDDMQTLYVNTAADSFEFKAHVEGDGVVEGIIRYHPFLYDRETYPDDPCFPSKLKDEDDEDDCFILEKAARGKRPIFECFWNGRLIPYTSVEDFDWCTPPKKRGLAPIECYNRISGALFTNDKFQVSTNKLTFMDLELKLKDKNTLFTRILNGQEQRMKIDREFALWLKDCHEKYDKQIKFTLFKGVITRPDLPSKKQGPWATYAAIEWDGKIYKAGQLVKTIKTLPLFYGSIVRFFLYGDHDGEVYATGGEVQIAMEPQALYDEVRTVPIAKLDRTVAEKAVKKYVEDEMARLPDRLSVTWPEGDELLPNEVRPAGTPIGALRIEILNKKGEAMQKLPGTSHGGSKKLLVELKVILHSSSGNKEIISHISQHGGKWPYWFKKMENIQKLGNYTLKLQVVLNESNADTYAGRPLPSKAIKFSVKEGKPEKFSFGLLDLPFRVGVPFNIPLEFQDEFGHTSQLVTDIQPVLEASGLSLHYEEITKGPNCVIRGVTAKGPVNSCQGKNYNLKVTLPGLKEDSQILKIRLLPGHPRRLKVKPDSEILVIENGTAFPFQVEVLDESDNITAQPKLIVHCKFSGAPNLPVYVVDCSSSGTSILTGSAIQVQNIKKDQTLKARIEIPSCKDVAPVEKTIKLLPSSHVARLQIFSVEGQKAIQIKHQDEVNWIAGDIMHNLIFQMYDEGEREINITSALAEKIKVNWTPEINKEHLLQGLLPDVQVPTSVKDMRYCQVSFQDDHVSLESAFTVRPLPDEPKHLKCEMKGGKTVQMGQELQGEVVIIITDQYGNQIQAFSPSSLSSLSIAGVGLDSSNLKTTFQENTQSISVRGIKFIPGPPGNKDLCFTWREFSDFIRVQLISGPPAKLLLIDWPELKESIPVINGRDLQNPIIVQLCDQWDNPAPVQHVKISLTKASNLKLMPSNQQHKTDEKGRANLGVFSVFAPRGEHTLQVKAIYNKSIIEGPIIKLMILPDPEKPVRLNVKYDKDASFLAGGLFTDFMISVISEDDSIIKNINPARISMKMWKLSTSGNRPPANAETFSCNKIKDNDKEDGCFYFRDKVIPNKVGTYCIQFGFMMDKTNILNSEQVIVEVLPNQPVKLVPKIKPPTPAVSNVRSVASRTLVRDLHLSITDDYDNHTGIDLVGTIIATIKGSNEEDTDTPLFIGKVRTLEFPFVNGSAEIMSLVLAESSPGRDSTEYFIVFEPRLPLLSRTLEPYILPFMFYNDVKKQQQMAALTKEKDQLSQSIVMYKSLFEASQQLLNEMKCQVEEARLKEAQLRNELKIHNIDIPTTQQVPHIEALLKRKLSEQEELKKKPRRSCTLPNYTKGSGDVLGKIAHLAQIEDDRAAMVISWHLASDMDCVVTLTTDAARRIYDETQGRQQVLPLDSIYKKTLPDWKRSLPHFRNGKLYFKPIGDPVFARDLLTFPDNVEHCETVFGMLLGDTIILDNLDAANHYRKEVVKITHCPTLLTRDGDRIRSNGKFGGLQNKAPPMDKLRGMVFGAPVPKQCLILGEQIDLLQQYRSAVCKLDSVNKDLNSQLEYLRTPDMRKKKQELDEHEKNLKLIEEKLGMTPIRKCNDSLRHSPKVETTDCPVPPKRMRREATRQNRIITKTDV
inactive: [1] -0.019 | crizotinib -0.065 | [2] -0.041 | [3] -0.104 | duvelisib 0 | gandotinib 0.064 | tozasertib 0.007 | [4] 0.104 | doramapimod 0.059 | ispinesib -0.149

SMAP2 (UniProt Q8WU79)
inactive: [1] 0.04 | crizotinib 0.097 | [2] 0.015 | [3] 0.04 | duvelisib 0.02 | gandotinib -0.011 | tozasertib 0.058 | [4] 0.096 | doramapimod -0.047 | ispinesib -0.006

STOM (UniProt P27105)
inactive: [1] 0.086 | crizotinib -0.005 | [2] -0.035 | [3] 0.182 | duvelisib 0.011 | gandotinib 0.268 | tozasertib -0.015 | [4] 0.01 | doramapimod -0.006 | ispinesib -0.29

TCERG1 (UniProt O14776)
inactive: [1] 0.079 | crizotinib 0.073 | [2] 0.125 | [3] -0.063 | duvelisib 0.138 | gandotinib -0.057 | tozasertib 0.112 | [4] 0.179 | doramapimod -0.079 | ispinesib 0.015

SSR3 isoform 2 (UniProt Q9UNL2)
active: [3] -0.458
inactive: [1] 0.021 | crizotinib -0.043 | [2] 0.05 | duvelisib 0.012 | gandotinib 0.281 | tozasertib 0.003 | [4] -0.038 | doramapimod 0.034 | ispinesib 0.021

SNRPD3 (UniProt P62318)
Chain of UniProt P62318 (P62318 whole entry, looked up): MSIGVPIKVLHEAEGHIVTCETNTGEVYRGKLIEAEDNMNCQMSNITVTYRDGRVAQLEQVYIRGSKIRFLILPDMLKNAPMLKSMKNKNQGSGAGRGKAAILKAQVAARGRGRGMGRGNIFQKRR
inactive: [1] -0.102 | crizotinib 0.011 | [2] 0.036 | [3] 0.041 | duvelisib 0.039 | gandotinib 0.034 | tozasertib -0.035 | [4] -0.04 | doramapimod 0.055 | ispinesib 0.006

SRI (UniProt P30626)
inactive: [1] -0.061 | crizotinib 0.082 | [2] 0.159 | [3] -0.139 | duvelisib 0.212 | gandotinib -0.03 | tozasertib 0.106 | [4] 0.066 | doramapimod -0.032
active: ispinesib 0.353

SLC25A36 (UniProt Q96CQ1)
Chain of UniProt Q96CQ1 (Q96CQ1 whole entry, looked up): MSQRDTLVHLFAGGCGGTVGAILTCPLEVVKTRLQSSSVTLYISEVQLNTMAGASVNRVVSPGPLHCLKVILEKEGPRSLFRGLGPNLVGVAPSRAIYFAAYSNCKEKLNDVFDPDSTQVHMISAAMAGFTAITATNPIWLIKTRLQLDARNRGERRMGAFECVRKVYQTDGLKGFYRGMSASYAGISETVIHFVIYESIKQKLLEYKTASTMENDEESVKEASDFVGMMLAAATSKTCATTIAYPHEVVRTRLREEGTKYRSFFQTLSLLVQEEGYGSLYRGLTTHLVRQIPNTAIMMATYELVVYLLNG
inactive: [1] 0.016 | crizotinib 0.067 | [2] -0.061 | [3] -0.011 | duvelisib 0.195 | gandotinib 0.313 | tozasertib -0.059 | [4] -0.089 | doramapimod -0.027 | ispinesib -0.021

TK1 (UniProt P04183)
Chain of UniProt P04183 (P04183 whole entry, looked up): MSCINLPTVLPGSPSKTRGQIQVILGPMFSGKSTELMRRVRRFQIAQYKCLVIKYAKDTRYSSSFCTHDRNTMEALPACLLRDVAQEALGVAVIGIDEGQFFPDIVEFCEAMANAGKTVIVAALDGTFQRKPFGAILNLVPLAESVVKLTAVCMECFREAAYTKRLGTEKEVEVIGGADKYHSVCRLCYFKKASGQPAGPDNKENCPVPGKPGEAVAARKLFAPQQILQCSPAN
inactive: [1] -0.046 | crizotinib 0.011 | [2] -0.008 | [3] -0.097 | duvelisib 0.004 | gandotinib -0.055 | tozasertib -0.032 | [4] -0.03 | doramapimod -0.013 | ispinesib 0.017

SLC30A10 (UniProt Q6XR72)
inactive: [1] 0.11 | crizotinib 0.192 | [2] 0.178 | [3] -0.001 | duvelisib 0.079 | gandotinib -0.078 | tozasertib -0.062 | [4] -0.046 | doramapimod 0.035 | ispinesib 0.077

TAMM41 isoform 3 (UniProt Q96BW9)
Chain of UniProt Q96BW9 (Q96BW9 whole entry, looked up): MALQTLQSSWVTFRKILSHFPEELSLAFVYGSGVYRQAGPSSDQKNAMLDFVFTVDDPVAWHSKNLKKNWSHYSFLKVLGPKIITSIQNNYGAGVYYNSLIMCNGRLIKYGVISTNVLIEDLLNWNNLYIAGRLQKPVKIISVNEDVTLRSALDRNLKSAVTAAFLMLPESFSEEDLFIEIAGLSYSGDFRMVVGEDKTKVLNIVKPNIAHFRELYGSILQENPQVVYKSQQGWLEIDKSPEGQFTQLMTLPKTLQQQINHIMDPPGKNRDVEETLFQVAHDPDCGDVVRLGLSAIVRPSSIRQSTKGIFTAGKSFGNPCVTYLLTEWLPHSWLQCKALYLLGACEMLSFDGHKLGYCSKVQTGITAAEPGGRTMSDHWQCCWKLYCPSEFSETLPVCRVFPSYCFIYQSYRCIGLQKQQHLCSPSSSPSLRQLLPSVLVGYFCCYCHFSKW
active: crizotinib -0.232 | ispinesib -0.249
inactive: [1] 0.064 | [2] 0.073 | [3] -0.016 | duvelisib 0.032 | gandotinib -0.04 | tozasertib -0.036 | [4] 0.05 | doramapimod -0.048

STK4 (UniProt Q13043)
inactive: [1] 0.009 | crizotinib -0.01 | [2] 0.032 | [3] 0.036 | duvelisib 0.068 | gandotinib 0.043 | tozasertib -0.021 | [4] -0.004 | doramapimod -0.008 | ispinesib -0.03

SPAG9 (UniProt O60271)
inactive: [1] 0.046 | crizotinib -0.056 | [2] -0.002 | [3] 0.065 | duvelisib -0.017 | gandotinib -0.034 | tozasertib 0.049 | [4] 0.012 | doramapimod 0.023 | ispinesib -0.188

SLC9A6 isoform 2 (UniProt Q92581)
active: ispinesib -0.331
inactive: [1] 0.028 | crizotinib 0.048 | [2] 0.022 | [3] -0.005 | duvelisib 0.079 | gandotinib -0.105 | tozasertib -0.024 | [4] -0.067 | doramapimod 0

STRN (UniProt O43815)
inactive: [1] 0.016 | crizotinib 0.068 | [2] -0.004 | [3] -0.125 | duvelisib 0.046 | gandotinib -0.048 | tozasertib 0.048 | [4] 0.076 | doramapimod -0.018 | ispinesib 0.198

TIMM21 (UniProt Q9BVV7)
inactive: [1] 0.02 | crizotinib -0.01 | [2] 0.042 | [3] -0.029 | duvelisib 0.009 | gandotinib 0.04 | tozasertib 0.017 | [4] 0.033 | doramapimod 0.02 | ispinesib -0.229

SLC38A9 (UniProt Q8NBW4)
inactive: [1] 0.165 | crizotinib -0.201 | [2] 0.052 | [3] 0.003 | duvelisib 0.081 | gandotinib -0.018 | tozasertib 0.001 | [4] -0.058 | doramapimod 0.067
active: ispinesib -0.474

SREK1 isoform 2 (UniProt Q8WXA9)
Chain of UniProt Q8WXA9 (Q8WXA9 whole entry, looked up): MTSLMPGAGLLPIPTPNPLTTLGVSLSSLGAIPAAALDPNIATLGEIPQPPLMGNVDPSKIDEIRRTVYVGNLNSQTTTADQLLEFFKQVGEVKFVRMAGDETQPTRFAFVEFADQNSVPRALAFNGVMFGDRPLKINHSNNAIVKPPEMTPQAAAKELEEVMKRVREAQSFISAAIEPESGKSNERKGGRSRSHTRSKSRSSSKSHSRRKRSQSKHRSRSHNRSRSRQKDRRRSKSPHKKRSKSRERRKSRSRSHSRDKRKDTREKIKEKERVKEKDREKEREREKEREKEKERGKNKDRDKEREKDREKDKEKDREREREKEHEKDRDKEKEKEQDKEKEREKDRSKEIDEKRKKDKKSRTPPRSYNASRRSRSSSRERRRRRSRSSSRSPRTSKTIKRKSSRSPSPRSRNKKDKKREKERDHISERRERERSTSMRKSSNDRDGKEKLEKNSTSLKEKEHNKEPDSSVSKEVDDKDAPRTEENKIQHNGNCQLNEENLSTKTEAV
inactive: [1] 0.317 | crizotinib -0.05 | [2] -0.005 | [3] -0.345 | duvelisib 0.026 | gandotinib 0.014 | tozasertib 0.003 | [4] 0.105 | doramapimod -0.027 | ispinesib 0.059

SUN1 isoform 9 (UniProt O94901)
Chain of UniProt O94901 (O94901 whole entry, looked up): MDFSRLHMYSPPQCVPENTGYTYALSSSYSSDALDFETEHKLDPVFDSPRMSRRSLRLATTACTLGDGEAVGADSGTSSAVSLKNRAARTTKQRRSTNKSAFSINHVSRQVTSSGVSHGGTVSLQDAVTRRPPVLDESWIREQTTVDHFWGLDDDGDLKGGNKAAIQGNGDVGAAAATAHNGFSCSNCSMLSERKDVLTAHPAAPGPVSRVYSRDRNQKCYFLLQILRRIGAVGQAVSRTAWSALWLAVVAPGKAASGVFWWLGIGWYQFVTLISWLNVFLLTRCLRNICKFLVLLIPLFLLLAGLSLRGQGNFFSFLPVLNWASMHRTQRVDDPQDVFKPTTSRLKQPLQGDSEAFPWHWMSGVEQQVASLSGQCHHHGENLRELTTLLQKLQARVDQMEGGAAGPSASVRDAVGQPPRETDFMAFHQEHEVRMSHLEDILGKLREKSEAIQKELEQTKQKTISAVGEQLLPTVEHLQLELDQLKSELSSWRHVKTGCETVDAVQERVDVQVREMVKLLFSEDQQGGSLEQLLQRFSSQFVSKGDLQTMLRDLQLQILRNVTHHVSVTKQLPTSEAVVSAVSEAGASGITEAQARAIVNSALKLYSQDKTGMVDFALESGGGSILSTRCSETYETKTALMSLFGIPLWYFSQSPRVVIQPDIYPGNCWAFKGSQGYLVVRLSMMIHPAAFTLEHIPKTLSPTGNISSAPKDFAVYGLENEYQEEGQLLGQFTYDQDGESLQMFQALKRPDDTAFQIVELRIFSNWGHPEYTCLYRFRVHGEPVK
active: ispinesib -0.324
inactive: [1] -0.03 | crizotinib -0.067 | [2] -0.005 | [3] 0.006 | duvelisib -0.059 | gandotinib -0.052 | tozasertib -0.047 | [4] -0.017 | doramapimod 0.089

SYF2 (UniProt O95926)
inactive: [1] -0.147 | crizotinib 0.206 | [2] -0.031 | [3] 0.157 | duvelisib -0.039 | gandotinib 0.11 | tozasertib -0.113 | [4] -0.078 | doramapimod 0.022 | ispinesib -0.079

SPCS2 (UniProt Q15005)
inactive: [1] 0.032 | crizotinib 0.001 | [2] 0.02 | [3] -0.036 | duvelisib 0.035 | gandotinib -0.007 | tozasertib -0.015 | [4] -0.013 | doramapimod 0.047 | ispinesib 0.085

THRAP3 (UniProt Q9Y2W1)
inactive: [1] 0.014 | crizotinib 0.04 | [2] 0.019 | [3] -0.111 | duvelisib 0.044 | gandotinib -0.003 | tozasertib -0.078 | [4] -0.071 | doramapimod 0.133 | ispinesib -0.043

STAT5B (UniProt P51692)
inactive: [1] 0.119 | crizotinib -0.353 | [2] -0.037 | [3] -0.014 | duvelisib -0.164 | gandotinib -0.209 | tozasertib 0.129 | [4] 0.097 | doramapimod -0.09 | ispinesib -0.082
